Wee1 degr inh: Wee1 degradation inhibitors, primary screen, cell-based, HeLa, Wee1K328M-luciferase, luminescence; Wee1-like protein kinase (Homo sapiens), P30291; HeLa Luc-Wee1K328M stability; 100% = proteasome inhibitor MG132 effect; reporter increase, % at 5 µM; actives 1.2% (n = 220,000); AID 1321, 2008;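 active = activation above the mean of all tested compounds plus 3 SD, set per screening run, cut at about 8.8% in these data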;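 note: cells exposed to compound for 20 h before luminescence read; 0% = DMSO alone and 100% = MG132 at 30 µM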
Target sequence (P30291 whole entry K328M): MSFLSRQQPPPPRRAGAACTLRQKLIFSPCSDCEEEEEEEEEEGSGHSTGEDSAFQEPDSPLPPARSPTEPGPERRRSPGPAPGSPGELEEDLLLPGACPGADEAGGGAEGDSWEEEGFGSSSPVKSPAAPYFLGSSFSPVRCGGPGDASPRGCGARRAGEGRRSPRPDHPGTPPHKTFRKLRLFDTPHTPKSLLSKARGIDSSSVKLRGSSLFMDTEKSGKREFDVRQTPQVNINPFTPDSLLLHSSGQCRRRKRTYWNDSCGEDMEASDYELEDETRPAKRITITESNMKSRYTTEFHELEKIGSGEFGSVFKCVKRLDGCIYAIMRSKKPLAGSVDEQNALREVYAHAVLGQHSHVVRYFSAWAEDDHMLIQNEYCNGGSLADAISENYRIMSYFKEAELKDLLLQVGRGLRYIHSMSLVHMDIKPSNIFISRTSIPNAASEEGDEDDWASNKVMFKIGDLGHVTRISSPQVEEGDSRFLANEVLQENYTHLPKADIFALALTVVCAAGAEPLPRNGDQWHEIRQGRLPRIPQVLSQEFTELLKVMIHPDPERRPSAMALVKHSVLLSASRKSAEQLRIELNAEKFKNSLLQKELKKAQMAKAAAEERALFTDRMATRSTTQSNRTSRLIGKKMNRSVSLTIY
V-ATPase pHluor: regulators of yeast V-ATPase proton pumping, primary screen, pHLuorin cytosolic pH fluorescence; S. cerevisiae; response, % at 10 µM; actives 0.37% (n = 350,000); AID 504577, 2011; in the data active = response mostly above about 7.3%, no sharp cut-off; inactive = mostly below about 5.4%; note: actives read high
TNF necrop inh: inhibitors of TNF-alpha triggered necroptosis, primary screen, cell-based, Jurkat FADD-/-, single concentration; actives 0.068% (n = 220,000); activation (protection from cell death), % at 10 µM; Jurkat FADD-/- TNF necroptosis rescue, ATP luminescence, 24 h; 0 = TNF only, 100 = no-TNF cells;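 active = activation, meaning protection from cell death, of at least 50% relative to plate controls; inactive = activation below 50%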;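 note: necroptosis triggered by 40 ng/mL TNF-alpha added together with compound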
L929 necroptosis: inhibitors of zVAD-triggered necroptosis, primary screen, L929 cells; actives 0.38% (n = 220,000); viability rescue, % at 10 µM; L929 zVAD necroptosis rescue, ATP luminescence, 24 h; with zVAD 60 µM;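 active = activation, scaled between plate controls, above about 75%, limit read from the data; inactive = activation under that limit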;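 note: 0% = zVAD with DMSO and 100% = DMSO alone without zVAD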
HSV replic up: enhancers of HSV replication in host cells, fold increase, host cell viability | HSV replication augmentation in cells | maximum fold increase | actives 0.005% (n = 220,000); in the data active = maximum fold increase above about 1.5; tested in PC3 cells
Wee1 stab conf: Wee1 degradation inhibitors, confirmation, cell-based, HeLa, Wee1K328M-luciferase, luminescence, triplicate | activation, % at 5 µM | actives 4% (n = 1,100) | HeLa Luc-Wee1K328M degradation; vehicle 0%, proteasome-blocked wells 100% | AID 1410, 2008 | shares compounds with Wee1 degr inh; in the data active = activation above about 8.9%
zVAD necrop conf: inhibitors of zVAD-triggered necroptosis in L929, confirmation, L929 cells, duplicate runs; shares compounds with L929 necroptosis; L929 zVAD-induced necroptosis rescue, ATP luminescence, 24 h; activation (protection from necroptosis), % at 10 µM; actives 16% (n = 760); AID 463117, 2010;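 active = mean protection from necroptosis of at least 50% over duplicate tests; inactive = mean protection below 50%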;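 note: 0% = cells with zVAD alone and 100% = vehicle cells without zVAD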
VATPase regulator: yeast V-ATPase proton pumping modulators, confirmation, S. cerevisiae, pH-sensitive GFP, second cherry-pick; response, % at 10 µM; actives 2% (n = 980); S. cerevisiae pHLuorin cytosolic pH, V-ATPase proton transport; AID 602197, 2012; shares compounds with V-ATPase pHluor; in the data active = response above about 24%;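 note: plate controls were vehicle wells for no effect and positive control wells for full effect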
An asterisk follows results filed as active. Only some compounds are listed: those with a hit (about 1.4% of all), similar ones and a draw of the others.

For O=C(/C=C/c1ccc(Cl)cc1)Nc1nccs1 the results were Wee1 degr inh 13*, V-ATPase pHluor 2, TNF necrop inh 30, L929 necroptosis 77*, HSV replic up inactive, Wee1 stab conf 0 and zVAD necrop conf 19.
`O=c1[nH]c2ccccc2nc1-c1ccc(Cl)cc1` gave Wee1 degr inh 1, V-ATPase pHluor -4, TNF necrop inh 1, L929 necroptosis 76*, HSV replic up inactive and zVAD necrop conf 2.
Screening Cn1nnnc1SCc1ccc(C(=O)Nc2nccs2)cc1 returned Wee1 degr inh 4, V-ATPase pHluor 6, TNF necrop inh 43, L929 necroptosis 92*, HSV replic up inactive and zVAD necrop conf 88*.
O=S(=O)(N/N=C/c1ccc2c(c1)OCCO2)c1ccccc1 was read as Wee1 degr inh 3, V-ATPase pHluor 0, TNF necrop inh -2, L929 necroptosis 0 and HSV replic up inactive.
Screening CCCNC(=O)c1ccc2c(c1)ncn2-c1cc(C)cc(C)c1 returned Wee1 degr inh 0, V-ATPase pHluor 1, TNF necrop inh 5, L929 necroptosis 76*, HSV replic up inactive and zVAD necrop conf 2.
Screening N/C(=N\c1nc(C(F)(F)F)cc(=O)[nH]1)Nc1ccc(Cl)cc1 returned Wee1 degr inh 5, TNF necrop inh 3, L929 necroptosis 1 and HSV replic up inactive.
Cc1ccc(N=c2oc3cc(O)ccc3cc2C(N)=O)cc1 was read as Wee1 degr inh -3, V-ATPase pHluor -1, TNF necrop inh -11, L929 necroptosis 79*, HSV replic up inactive and zVAD necrop conf 38.
`CCOC(=O)CCC(=O)NNC(=O)c1ccc(NC(=O)c2ccccc2)cc1` gave Wee1 degr inh 0, V-ATPase pHluor -5, TNF necrop inh -1, L929 necroptosis 75*, HSV replic up inactive and zVAD necrop conf 12.
`COC(=O)c1ccccc1NC(=O)c1c(O)c2c([nH]c1=O)CCCC2` gave Wee1 degr inh -2, V-ATPase pHluor -8, TNF necrop inh 1, L929 necroptosis 2 and HSV replic up inactive.
For C=CCn1c(SCC(=O)Nc2cc(C)ccc2OC)nnc1-c1ccco1 the results were Wee1 degr inh 15*, V-ATPase pHluor 11*, TNF necrop inh 1, L929 necroptosis 0, HSV replic up inactive, Wee1 stab conf 3 and VATPase regulator 0.
Screening C/C=C/C=C/C(=O)Nc1nccs1 returned Wee1 degr inh 11*, V-ATPase pHluor 4, TNF necrop inh 11, L929 necroptosis 86*, HSV replic up inactive, Wee1 stab conf 2 and zVAD necrop conf 4.
Screening CCOC(=O)C1CNc2cc(S(=O)(=O)CC)ccc2O1 (stereo not drawn) returned Wee1 degr inh 0, V-ATPase pHluor 4, TNF necrop inh 0, L929 necroptosis 0 and HSV replic up inactive.
For Cc1ccc(/C=N/NC(=O)c2ccccn2)o1 the results were Wee1 degr inh 5, V-ATPase pHluor -4, TNF necrop inh 1, L929 necroptosis 0 and HSV replic up inactive.
Screening CC(=O)NC[C@H]1O[C@@H](n2ccc(N)nc2=O)[C@H](O)[C@@H]1O returned V-ATPase pHluor 0.
Screening O=C(Oc1ccc(Nc2ncnc3ccccc23)cc1)c1cccnc1 returned Wee1 degr inh 2, V-ATPase pHluor -1, TNF necrop inh -1, L929 necroptosis 80*, HSV replic up inactive and zVAD necrop conf 1.
Screening CCOC(=O)Cn1c(-c2ccccc2)nc2ccccc2c1=O returned Wee1 degr inh 1, V-ATPase pHluor 1, TNF necrop inh -1, L929 necroptosis 0, HSV replic up inactive and VATPase regulator -3.
For Nc1ccc(-n2cnc3cc([N+](=O)[O-])ccc32)cc1 the results were Wee1 degr inh 1, V-ATPase pHluor 1, TNF necrop inh 0, L929 necroptosis 78*, HSV replic up inactive and zVAD necrop conf 42.
`C/C(=N\OCc1ccc(C#N)cc1)c1cc2ccccc2o1` gave Wee1 degr inh 0, V-ATPase pHluor -3, TNF necrop inh 1, L929 necroptosis 78*, HSV replic up inactive and zVAD necrop conf 1.
O=C(COC(=O)c1ccc(O)cc1)Nc1ccc(Cl)cc1 was read as Wee1 degr inh -2, TNF necrop inh 2, L929 necroptosis 78*, HSV replic up inactive and zVAD necrop conf 21.
For O=C(CN1C(=O)C(=O)N(C2CCCC2)C1=O)Nc1ccc(OC(F)F)cc1 the results were V-ATPase pHluor 1.
CN(C)/C=C/C(=O)c1ccc(S(=O)c2ccccc2)cc1 (stereo not drawn) was read as Wee1 degr inh 1, V-ATPase pHluor 3, TNF necrop inh 0, L929 necroptosis 2 and HSV replic up inactive.
`O=C(CN1C(=O)NC(CCc2ccccc2)C1=O)N1CCCCCC1` (stereo not drawn) gave V-ATPase pHluor -1.
CN(C)S(=O)(=O)c1cccc(NC(=O)CCSc2ccc(Cl)cc2)c1 was read as Wee1 degr inh -1, V-ATPase pHluor 1, TNF necrop inh -3, L929 necroptosis 77* and zVAD necrop conf 42.
`Cc1ccc(C(=O)NCC(=O)NCC(c2cccs2)N2CCOCC2)cc1C` (stereo not drawn) gave V-ATPase pHluor 5.
`COc1cc(CNC(C)(C)CO)ccc1OCC(=O)Nc1ccc(Br)cc1` gave Wee1 degr inh 0, V-ATPase pHluor 2, TNF necrop inh 2, L929 necroptosis 84*, HSV replic up inactive and zVAD necrop conf 29.
c1ccc2c3c([nH]c2c1)-c1[nH]ncc1CC3 was read as Wee1 degr inh -1, V-ATPase pHluor 1, TNF necrop inh 95*, L929 necroptosis 91*, HSV replic up inactive and zVAD necrop conf 93*.
